Compound activity: PubChem, National Center for Advancing Translational Sciences (NCATS)
Shown are actives, neighbours in structure and some others; about 7.8% of the full set was active somewhere.
Lassa entry inh = blocks Lassa virus binding to or entry into cells | Lassa virus pseudotype entry inhibition, cell reporter | Potency, µM (series often up to 37.9 µM), without a hit: at the highest dose activity change, negative = inhibition, actives largely listed as inhibitors | AID 540256 | actives 1.2% (n = 300,000); calls by dose curve; tested in HEK293 cells; also: potency is read from the fitted curve at half-maximal effect; nearly all actives have a fitted effect of over 50% in size
HCMV inh = blocks human cytomegalovirus replication | activity change, negative = inhibition, % at 57.5 µM | AID 1259415 | HFF cells, HCMV-luciferase reporter, 72 h; stronger effect = lower value | actives 4.5% (n = 410,000); in the data active = activity change below about -60%; inconclusive = no clear call, values can overlap the other calls; inactive = above about -39%
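Steps: HFFs plated, 16 h 37C; compounds added; HCMV-luciferase added to MOI 1 PFU/cell; 72 h 37C; OneGlo reagent, 5 min room temperature; luminescence read, normalized to controls.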
Vaccinia mCherry = vaccinia inhibition (mCherry reporter); AID 720579; actives 0.63% (n = 310,000); Potency, µM (doses to about 36.5 µM), for inactives: at the highest dose activity change, negative = inhibition, usual class: inhibitors; Vaccinia virus mCherry reporter infection, fluorescence; calls by dose curve; tested in A549 cells; also: potency is read from the fitted curve at half-maximal effect; nearly all actives have a fitted effect of over 35% in size
MARV entry inh = blocks Marburg virus binding to or entry into cells | Marburg virus pseudotyped entry inhibition, cell reporter | Potency, µM (titrated, usually from 37.8 µM), without a hit: at the highest dose activity change, negative = inhibition, most hits filed as inhibitors | actives 1.8% (n = 300,000) | AID 540276; calls by dose curve; tested in HEK293 cells; also: potency is read from the fitted curve at half-maximal effect
HCV inhibitor = blocks hepatitis C virus; Huh7.5.1 HCVcc-Cre infection, luciferase reporter, 44 h; actives 3.4% (n = 340,000); Potency, µM (titrated, usually from 41.8 µM), for inactives: at the highest dose activity change, negative = inhibition, hits mostly inhibitors; active = well fitted inhibition curve with a large enough effect; inconclusive = small, poorly fitted or top-dose-only effect, or another doubt; inactive = no such curve, though single readings can be large or run the other way; also: potency is read from the fitted curve at half-maximal effect
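Infectious HCV cell culture screen: compound-treated cells (1,000/well, pre-plated 4 h) are infected with HCVcc-Cre at roughly 0.5 moi and grown 44 h. Infection is quantified by luciferase signal after 15 min substrate incubation at room temperature.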
VACV Venus inh = inhibitors of vaccinia virus (Venus reporter); Vaccinia virus Venus reporter expression, fluorescence; actives 0.46% (n = 330,000); Potency, µM (series often up to 36.5 µM), for inactives: at the highest dose activity change, negative = inhibition, usual class: inhibitors; calls by dose curve; tested in A549 cells; also: potency is read from the fitted curve at half-maximal effect; nearly all actives have a fitted effect of over 30% in size
Starred values were filed as active, the others as inactive; i = inactive; ? = inconclusive; / = not tested or not shown; [ ] = dose if it differs, or a comment. % is scaled to controls: 0 for no effect and ±100 for the full control effect.

SMILES | Lassa entry inh | HCMV inh | Vaccinia mCherry | MARV entry inh | HCV inhibitor | VACV Venus inh
Cc1ccc2cc(CN(CC3CCCO3)C(=S)Nc3ccccc3)c(=O)[nH]c2c1C (stereo not drawn) | ? | -61.8* | ? | ? | ? | -16.8%
CC(C)c1ccc(N(C(=O)c2snc(C(N)=O)c2N)C(C(=O)NCC2CCCO2)c2ccc(N(C)C)cc2)cc1 (stereo not drawn) | ? | -85.8* | ? | ? | ? | ?
CC(C)(C)NC(=S)N/N=C/c1cccnc1 | ? | -65.4* | i[7.34 µM] | 6.4%[46.1 µM] | 9.6% | -7.8%[7.34 µM]
COc1cccc2c1C(=O)c1c(O)c3c(c(O)c1C2=O)C[C@@](O)(C(=O)CO)C[C@@H]3OC1CC(N)C(O)C(C)O1 (stereo partly drawn) | ? | -99.3* | 427.2% | 0.501µM* | 1µM* | i
Cc1ccc(-n2ncc(C(=O)NCc3ccco3)c2C2CCN(C(=O)OC(C)(C)C)CC2)cc1C | ? | 0.0 | -24.6% | / | / | -18.6%
C[C@]12CCC3C(CC[C@H]4C[C@H](O)CC[C@]34C)C1C[C@@H](O)[C@@H]2O (stereo partly drawn) | -15.4%[46.1 µM] | -19.8 | i | 10.8%[46.1 µM] | -0.5% | -1.0%
CCc1c(C(=O)Nc2ccc(S(=O)(=O)N3CCOCC3)cc2)csc1C | -20.9% | 10.8 | -6.9% | 6.0% | 10µM* | -13.8%
COc1cccc(NC(=O)Cn2c(=O)n(-c3ccccc3)c(=O)c3oc4ccccc4c32)c1 | ? | -67.9* | 0.0% | ? | 24.4% | -17.7%
C=CC[C@@H](CC(=O)N[C@@H](CO)Cc1ccccc1)C(=O)NC[C@H](OC(=O)[C@@H](CC=C)Cc1ccc(F)cc1)c1ccccc1 | / | -64.0* | -20.7% | / | 21.2% | ?
Oc1cccc(C(Nc2nccs2)c2ccc3cccnc3c2O)c1 (stereo not drawn) | ? | -93.4* | 15.8µM* | ? | ? | ?
Cc1cc([N+](=O)[O-])ccc1N | 17.9% | -32.4 | -14.0% | ? | 1.1% | -14.4%
O=C1NCCN1C(=O)N1CCC[C@@H]1c1noc2cc3ccccc3cc12 | / | 3.2 | / | / | / | /
O=C(O)CCC(=O)Nc1ccc(N=Nc2ccccc2)cc1 | -3.4% | / | -2.4% | 1.4%[46.1 µM] | 20.9% | 3.7%
COC(CN(C(=O)CCl)C(C(=O)NC1CCCCC1)c1ccccc1C)OC (stereo not drawn) | ? | -96.7* | 12.6µM* | ? | 10µM* | 11.2µM*
O=C(Cc1ccc(Cl)cc1)Nc1ccc2oc(-c3ccc(F)cc3)nc2c1 | 3.3%[46.1 µM] | -8.7 | -6.8% | / | / | -3.8%
CCOC(=O)C(C(=O)OCC)C(C(=O)OCC)N1CCOCC1 (stereo not drawn) | 11.3% | -105.4* | i | ? | ? | 0.0%
CC(C)N1CCc2c(sc(NC(=O)c3ccc(S(=O)(=O)N(C)C4CCCCC4)cc3)c2C(N)=O)C1 | ? | -10.8 | -23.7% | / | / | -20.4%
COc1ccccc1C(=O)NCCn1cc(SCc2ccc(C)cc2)c2ccccc21 | ? | -15.3 | -17.6% | ? | / | -5.6%
O=C(Nc1ccc(F)cc1)c1cccn1-c1nnc(N2CCCCC2)s1 | 6.7%[46.1 µM] | 0.0 | -6.1% | / | / | -5.4%
Cc1cccc(-c2noc(CCCC(=O)Nc3cccnc3)n2)c1 | -7.5% | -25.1 | -20.7% | -28.6% | ? | -5.4%
COCCn1c(C)cc(C(=O)COC(=O)c2n[nH]c3ccccc23)c1C | ? | 3.8 | / | ? | ? | /
CCC[C@H]1[C@H](NCc2ccccc2)CC[C@@]23CCCN2C(=O)CCC[C@@H]13 | / | -6.7 | / | / | / | /
NC(N)=NN=C(c1ccc(F)cc1)c1ccc(C(F)(F)F)cc1 | 10µM* | -76.7* | ? | ? | ? | 12.6µM*
